ATXN2 expr inh: ATXN2 expression inhibition. HEK-293 ATXN2-luciferase reporter, luminescence, 24 h. Potency, µM (highest dose often 57 µM), for the others: at the highest dose activity change, negative = inhibition, actives largely listed as inhibitors. AID 1745845. 360,000 tested, 0.72% active; note: % is set by controls: 0 for no effect and ±100 for the full control effect; nearly all actives have a fitted effect of over 55% in size
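qHTS (up to 57 uM final) was run with 24 h compound exposure of reporter cells at 37 °C. Each well was multiplexed: SteadyGlo luminescence measured ATXN2-luciferase expression after a fluorogenic Gly-Phe-AFC viability readout (25 uM final).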
A549 tox: A549 cytotoxicity, counter-screen for Nrf2 inhibitors; 390,000 tested, 0.16% active; Potency, µM (doses to about 46 µM), for the others: top-dose activity change, negative = cytotoxicity, hits mostly inhibitors; A549 ARE-Fluc cells, CellTiter-Fluor viability, 18-24 h; AID 504648; note: % is set by controls: 0 for no effect and ±100 for the full control effect
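A549 ARE_Fluc cells in 5% FBS OPTI-MEM were exposed to compounds in concentration-response for 18-24 h at 37 deg C. Viability was read by CellTiter-Fluor fluorescence (Ex 405/Em 525) after 30 min, before the luciferase read.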
Nrf2 inh: blocks Nrf2 signaling. 360,000 tested, 2.1% active. Potency, µM (doses to about 46 µM), for inactives: at the top dose activity change, negative = inhibition, actives largely listed as inhibitors. A549 ARE-Fluc reporter, luciferase luminescence, 18-24 h; note: % is set by controls: 0 for no effect and ±100 for the full control effect; nearly all actives have a fitted effect of over 60% in size
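A549 ARE_Fluc cells, 5000/well, 5% FBS OPTI-MEM; compounds in dose-response, 18-24 h at 37 °C/5% CO2; CellTiter-Fluor viability read (Ex 405/Em 525), then BugLite luciferase luminescence = Nrf2 activity.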
ATXN viability: viability counter-screen for ATXN expression inhibitors. S2 cells (HEK-293 line with an ATXN2-luciferase reporter) viability, CellTiter-Fluor protease fluorescence, 24 h. Potency, µM (series often up to 56.7 µM), actives largely listed as cytotoxic. 400,000 tested, 0.49% active; note: nearly all actives have a fitted effect of over 40% in size
Nrf2 ARE act: activators of Nrf2 (ARE) signaling. AREc32 ARE-luciferase reporter (MCF7-derived line), luminescence, 24 h. Potency, µM (top dose mostly 46.1 µM), for the others: at the highest dose activation, hits mostly activators. 410,000 tested, 0.31% active; note: % of control where 0% means no effect; nearly all actives have a fitted effect of over 65% in size
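ARE activation measured as luciferase luminescence (Steady-Glo, 30 min RT) in AREc32_Fluc cells after 24 hr compound exposure at 37 deg C, 5% CO2; cells seeded overnight at 1000/well in OPTI-MEM, 5% FBS.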
Numbers without * were called inactive; i = inactive; ? = inconclusive; · = no result shown; ! = not confirmed by another sample. The list is not random: actives were taken first. Their share in the collection is about 2.9%. Calls come from the whole dose curve; as a rule, active = well fitted curve in the direction sought with a large enough effect; inconclusive = small, poorly fitted or top-dose-only effect, or another doubt; inactive = no such curve, though single readings can be large; an effect the other way counts as inactive or inconclusive. Potency is the fitted concentration of half-maximal effect.

SMILES	ATXN2 expr inh	A549 tox	Nrf2 inh	ATXN viability	Nrf2 ARE act
CNC(=O)[C@H]1O[C@@H](n2cnc3c(NCc4cccc(I)c4)nc(Cl)nc32)[C@H](O)[C@@H]1O	10%	-28%	18µM*	i	0%
CSc1ccc(C(=O)N2CCc3c(cnc(C)c3CNC(=O)c3cncs3)C2)cc1	·	·	·	i	·
O=C(c1ccccc1)N1CCN(c2ccc([N+](=O)[O-])c(NCc3cccnc3)c2)CC1	-11%	-18%	?	?	5%
CCn1nc(C)c(CNC(=O)c2cc(COc3ccc(C)nc3)on2)c1C	-13%	-3%	23µM*	i	0%
Cc1cc(Nc2cccc(C(F)(F)F)c2)nc2ccc(NC(=O)Cc3ccc(Cl)cc3)cc12	20µM*	?	16µM*	i	-1%
O=C(N/N=C\c1cc(Cl)ccc1O)c1ccc(S(=O)(=O)N2CCCCC2)cc1	2.5µM*	-16%	-15%	i	0%
O=C(c1cnn2c(C(F)F)cc(-c3ccccc3)nc12)N1CCc2ccccc2C1	·	?	23µM*	i	0%
Cc1nnc(SCc2ccc(Cl)cc2)c2cc3occc3n12	-10%	?	?	i	7%
CCCc1ccc(S(=O)(=O)N2CCC(c3nnc(-c4cccc(C)c4)o3)CC2)cc1	10µM*	-6%	-7%	·	10%
Cc1ccccc1-c1noc(CSc2nc3ccccc3[nH]2)n1	-34%	-5%	18µM*	i	0%
CNc1ccc(Br)cc(C(=O)/C=C/c2ccc3c(c2)OCO3)c1=O	?	-20%	?	i	?
CCOC(=O)c1sc2nc(C)nc(NCc3ccccc3OC)c2c1C	?	-11%	21µM*	i	0%
COc1ccc(-c2nc(NC(=O)C3CC(=O)N(c4ccc5c(c4)OCCO5)C3)sc2C)cc1 (configuration not stated)	13µM*	?	15µM*	?	0%
C/C(=N\NC(=O)c1c(Cl)c(C)nn1C)c1cccc(NC(=O)COc2ccccc2)c1	-12%	-5%	-14%	i	3%
CC(NC(=O)c1cccnc1)c1nnc2n1CCN(Cc1ccc(-c3ccccc3Cl)o1)CC2 (configuration not stated)	·	·	·	i	·
O=C(NCCC1=CCCCC1)c1ccc(F)c(S(=O)(=O)N2CCOCC2)c1	13%	-4%	3%	i	0%
Cc1ccc(C(=O)NC2=NC(c3ccc(C)cc3)CC(=O)N2)cc1 (configuration not stated)	·	15%	7%	·	0%
CC(=O)c1ccc(NC(=O)c2noc3c2CCC3)cc1	4µM*	?	?	i	-2%
CCOc1ccc2[nH]c3ncccc3c(=O)c2c1	-10%	?	16%	·	17%
CC(C)(C)OC(=O)NCc1nnc(-c2cc3ccccc3[nH]2)o1	·	14%	?	·	·
COc1ccc(OC)c(CCNc2ncnc3onc(C)c23)c1	-27%	2%	?	i	5%
Cc1ccc(Sc2ccc(NC(=O)CCl)cc2)c(C)c1	32µM*	4%	-9%	·	?
CC(=O)c1ccc(N2CCN(C(=O)c3ccc(Cn4c(=O)[nH]c5ccccc5c4=O)cc3)CC2)cc1	2%	-9%	·	i	-1%
COc1ccc(CN(Cc2ccccc2)S(=O)(=O)c2ccccc2)cc1COc1ccc(NC(C)=O)cc1	·	-8%	16%	·	·
CC(C)CN(CC(C)C)C(=S)Nc1ccc(Cl)cc1	-20%	-22%	26µM*	·	6%
SMILES	ATXN2 expr inh	A549 tox	Nrf2 inh	ATXN viability	Nrf2 ARE act
C=Cc1ccc(CSc2nnc(C)n3c2cc2occc23)cc1	3%	12%	18µM*	i	6%
C=CCn1c(SCC(=O)c2[nH]c(C)c(C(=O)OCC)c2C)nc2scc(-c3ccc(OC)c(OC)c3)c2c1=O	28µM*	-18%	?	·	0%
COc1cccc(-n2nnc(S(=O)(=O)c3ccc(C)cc3)c2N)c1	·	13%	5%	i	0%
Cc1ccc(CNC(=O)c2cc3c(C)nc4ccccc4c3o2)cc1	?	-2%	18µM*	?	0%
COc1ccc(OC)c(-c2csc(NC(=O)Cc3ccccc3)n2)c1	5%	-17%	18µM*	?	3%
CC1CCN(c2c(NCc3ccc(C(=O)N4CCN(C5CCCCC5)CC4)cc3)c(=O)c2=O)CC1	-13%	0%	0%	i	0%
N#C/C(=N\Nc1ccc([N+](=O)[O-])cc1)C(N)=S	-37%	18µM*	?	22µM*	2%
COc1ccc(NC(=O)CN(Cc2ccccc2)Cc2ccccc2)cc1S(N)(=O)=O	-7%	?	0%	?	-1%
Cc1cccc(Cn2c(NCCO)nc3c2c(=O)n(C)c(=O)n3C)c1	-16%	-19%	4.1µM*	i	0%
O=S(=O)(c1ccc2c(c1)OCCO2)N1CCN(S(=O)(=O)c2cccc[n+]2[O-])CC1	·	1%	11%	·	·
CCS(=O)(=O)Nc1cc(C(=O)N[C@H]2CCCCNC2=O)c2c(c1)nc(-c1ccccc1)n2C	·	·	·	i	·
CC(=O)c1c(C)oc2ccc(N(C(C)=O)S(=O)(=O)c3ccc(Cl)c([N+](=O)[O-])c3)cc12	25µM*	?	·	·	0%
COc1ccc(-c2sc(NC(=O)c3ccc(C)cc3)nc2-c2ccc([N+](=O)[O-])cc2)cc1	-6%	-3%	4%	i	-1%
CC(NC(=O)c1cc(F)ccc1F)c1nnc2n1CCN(Cc1cccs1)CC2 (configuration not stated)	·	·	·	i	·
COc1ccc(-c2noc(CCC(=O)NCCc3cccc(C)c3)n2)cc1	2%	-9%	23µM*	i	-1%
CC(C)c1c(C(=O)NCCN2CCOCC2)cnn1-c1nccc(-c2cccs2)n1	·	·	·	i	·
CCCc1ccc(OC(C)c2nc(-c3ccc(-n4cccc4)cc3)no2)cc1 (configuration not stated)	-6%	-14%	23µM*	i	-1%
Cc1[nH]n(-c2ccccc2)c(=O)c1C(=O)c1cccc(F)c1	·	13%	23µM*	?	0%
CN(C)Cc1c(C(=O)N/N=C/c2cccc(OCc3c(F)cccc3Cl)c2)nnn1-c1nonc1N	-21%	0%	3.7µM*	i	0%
C[C@H](NCc1ccc(OCc2cccc(F)c2)cc1)C(N)=O	19µM*	·	·	·	·
COc1ccc2cc(CN(CCO)C(=O)c3ccc(Br)cc3)c(=O)[nH]c2c1	-3%	-13%	21µM*	i	1%

Source: PubChem BioAssay (National Center for Advancing Translational Sciences (NCATS))
